# Measurements reported in PubChem BioAssay.
# Calls of active or inactive are those of the source. No rule for the calls is given here.
# Target: Pantothenate synthetase (Mycobacterium tuberculosis (strain ATCC 25618 / H37Rv)) (UniProt P9WIL5)
# Assay: Recombinant Mtb pantothenate synthetase (PanC) inhibitors, coupled enzyme, confirmatory (AID 375);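 also: 0% = full reaction with vehicle and 100% = no enzyme background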
# Settings: coupled enzyme assay; at 10 µM, stronger effect = higher value
# Chain of Pantothenate synthetase (Mycobacterium tuberculosis (strain ATCC 25618 / H37Rv)) (P9WIL5 whole entry, looked up): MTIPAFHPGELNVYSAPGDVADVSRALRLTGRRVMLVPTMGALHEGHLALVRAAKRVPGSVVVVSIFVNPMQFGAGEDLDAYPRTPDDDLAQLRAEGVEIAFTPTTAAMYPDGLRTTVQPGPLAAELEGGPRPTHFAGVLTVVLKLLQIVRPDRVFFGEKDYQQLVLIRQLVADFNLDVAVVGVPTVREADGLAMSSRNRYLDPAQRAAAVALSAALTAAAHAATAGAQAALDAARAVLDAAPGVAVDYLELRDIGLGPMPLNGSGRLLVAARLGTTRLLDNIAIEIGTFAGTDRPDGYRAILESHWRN
row,SMILES,inhibition
1,OCCN1CCN(CCCN2c3ccccc3Sc3ccc(C(F)(F)F)cc32)CC1,2% (inactive)
2,Cc1cccc2cc(CN(Cc3nnnn3Cc3ccco3)C3CCCC3)c3nnnn3c12,3% (inactive)
3,CCc1nnc(NC(=O)c2ccc(COc3ccccc3)o2)s1,6% (inactive)
4,COc1ccc(N(CC(=O)N2CCCCC2)S(=O)(=O)c2ccccc2)c(OC)c1,0% (inactive)
5,N#CC1=C(N)OC(c2ccccc2)=C(C#N)C1c1ccc2c(c1)OCO2 (stereo not given),0% (inactive)
6,CCOC(=O)C1CCCN(CC(=O)NC2CC2)C1 (stereo not given),6% (inactive)
7,O=C(Cn1c(=O)[nH]n(-c2ccccc2)c1=O)N1CCCc2ccccc21,0% (inactive)
8,CCc1nc2sc3ccccc3c(=O)c2c(=O)n1Cc1ccco1,0% (inactive)
9,Nc1nc(C(=O)N2CCOCC2)nn1S(=O)(=O)c1ccc(Cl)cc1,0% (inactive)
10,CCOc1nc(NCCC2=CCCCC2)nc(N2CCOCC2)n1,0% (inactive)
11,CC(NC(=O)NC12CC3CC(CC(C3)C1)C2)C1CCCO1 (stereo not given),5% (inactive)
12,C=CCOc1nc(N2CCCC2)nc(N2CCCC2)n1,5% (inactive)
13,CCOC(=O)Cn1c(=N)n(CCOc2cccc(C)c2)c2ccccc21,0% (inactive)
14,O=c1[nH]c(NCc2ccco2)nnc1Cc1ccccc1Cl,0% (inactive)
15,CCCn1cc(SCC(N)=O)c2ccccc21,0% (inactive)
16,COc1ccc(N2C(=O)CC(N3CCN(S(=O)(=O)c4c(F)cccc4F)CC3)C2=O)cc1OC (stereo not given),1% (inactive)
17,CN(CC(O)COc1ccc(OCC(O)CN(C)C2CCCCC2)cc1)C1CCCCC1 (stereo not given),4% (inactive)
18,CCOC(=O)Cc1csc(NC(=O)CSc2nnc(C)n2C)n1,0% (inactive)
19,CCOC(=O)C(NC(=O)C1CCCN1C(=O)OCc1ccccc1)C(=O)OCC (stereo not given),4% (inactive)
20,COc1ccc(S(=O)(=O)Cc2ccc(C(=O)N3CCN(Cc4ccccc4)CC3)o2)cc1,0% (inactive)

row,SMILES,inhibition
1,COCCNC(=O)c1ccc(CS(=O)(=O)c2ccc(OC)cc2)o1,0% (inactive)
2,O=C(Nc1cnn(Cc2ccc(F)cc2)c1)c1cnccn1,2% (inactive)
3,COc1ccc(N=c2scc(-c3ccc(S(=O)(=O)N4CCOCC4)cc3)n2CCCO)cc1,0% (inactive)
4,O=C(NCCN1C(=O)C2C3C=CC(C3)C2C1=O)N1CCOCC1 (stereo not given),0% (inactive)
5,CCOC(=O)N1CCC(NC(=O)c2ccc(CS(=O)(=O)c3c(Cl)cccc3Cl)o2)CC1,0% (inactive)
6,CC1CCc2nn(CC(=O)N3CCN(C(=O)c4ccco4)CC3)cc2C1 (stereo not given),10% (inactive)
7,CCOC(=O)c1c(C)n(C)c2ccc(O)c(S(=O)(=O)c3ccccc3)c12,9% (inactive)
8,Cc1csc(NC(=O)CCn2c(=O)oc3ccccc32)n1,1% (inactive)
9,Cc1nc2ccccc2nc1OCC(=O)Nc1cc(C(F)(F)F)ccc1N1CCOCC1,0% (inactive)
10,CC(NC(=O)NCCCC(=O)O)(C(F)(F)F)C(F)(F)F,0% (inactive)
11,CCOc1ccc(NC(=O)CSc2nccn2C)cc1,6% (inactive)
12,CCOc1ccccc1N1CCN(C(=O)c2ccncc2)CC1,0% (inactive)
13,CCn1cc(C(=O)N=c2sc3ccccc3n2C)c(=O)c2ccc(C)nc21,0% (inactive)
14,O=C(CN(CCc1ccccc1)C(=O)CN1C(=O)COc2ccccc21)NCc1ccco1,10% (inactive)
15,CN(C)/C=N/c1ncnc2c1cnn2-c1ccc(C(F)(F)F)cn1,3% (inactive)
16,Cc1cc(=O)n(-c2ccc3ccccc3n2)[nH]1,6% (inactive)
17,CC(C)NCC(O)COc1cccc2[nH]ccc12 (stereo not given),0% (inactive)
18,COc1ccc2c(c1)C(C)=CC(C)(C)N2C(=O)C(C)N1C(=O)c2ccccc2C1=O (stereo not given),4% (inactive)
19,Cc1nn(-c2ccccc2)c(C)c1/C=N/O,0% (inactive)
20,c1ccc(Cc2nnc3n2CCCCC3)cc1,6% (inactive)
